# Measured values as given in PubChem BioAssay (NCI).
# Compounds without any hit were thinned out: in the full panel of roughly 79,000, 15% have a hit. The source made the active and inactive calls. No stated cut-off is given here; in the data, active means growth inhibition above about 70%; inactive means the rest.
# Experiment: NCI Yeast Anticancer Drug Screen. Data for the mec2-1 strain (AID 157)
# Details: S. cerevisiae mec2-1 strain, at 50.0 µM, stronger effect = higher value
# Procedure, shortened: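 Strain: mec2-1 (DNA repair/cell cycle alteration). Compound exposure, then growth measured; inhibition expressed relative to vehicle.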
row,SMILES,growth inhibition
1,CC(=O)Nc1ccc(S(=O)(=O)O)nc1,5.15% (inactive)
2,CCCCCCc1ccc2c3cccc4cccc(c5cccc1c52)c43,-15.6% (inactive)
3,CCCCCCC(C)(O)C(C)O (centres undefined),8.5% (inactive)
4,CN=C1SC(C)(C)NN1C,1.85% (inactive)
5,CCSC(SCC)C(NC(C)=O)C(O)C(O)COC(=O)c1ccccc1 (centres undefined),17.3% (inactive)
6,c1ccc(CSc2ccc3ccccc3c2)cc1,-20.1% (inactive)
7,COC(OC)c1cccnc1C,16.8% (inactive)
8,O=C(C(=O)c1cccc(Cl)c1)c1ccccc1,24.6% (inactive)
9,COc1ccc(C(CCl)(CCl)c2ccc(OC)c(C)c2)cc1C,-74.1% (inactive)
10,CC(=O)C1=CN(Cc2ccccc2)C(O)CC1C(N)=O (centres undefined),-12.6% (inactive)
11,O=C(Nc1cc([N+](=O)[O-])ccc1F)Oc1ccc(OCc2ccccc2)cc1,-1.5% (inactive)
12,CCOC(=O)c1ccc(NCc2nc3ccccc3nc2C)cc1,-4% (inactive)
13,COC(=O)Nc1cccc(NC(=O)C(=O)O)c1,3.75% (inactive)
14,O=C1c2ccccc2C(=O)N1/N=N/N1C(=O)c2ccccc2C1=O,97.7% (active)
15,OC1CCC(O)[C@H]2[C@@H]1[C@@H]1S[C@H]2c2ccccc21 (some centres undefined),-14.8% (inactive)
16,CC(C)(C)C(=O)CC(=O)C(C)(C)C.[Cu],-9.35% (inactive)
17,O.O.[Cl][Pt+2][Cl].[NH-]CC1(C[NH-])CCCCC1,5.7% (inactive)
18,COc1cccc(CC2C(=O)N=C(NC(C)=O)N2C)c1OC(C)=O (centres undefined),-7.4% (inactive)
19,O=C(COc1cc(Cl)c(Cl)cc1Cl)Oc1ccccc1,4.95% (inactive)
20,COC(=O)/C=C(\C(=O)OC)C(C(=O)c1ccccc1)=P(c1ccccc1)(c1ccccc1)c1ccccc1,8.7% (inactive)
21,CCCSc1ccc2c3c(cccc13)C(=O)OC2=O,42.9% (inactive)
22,O=S1(=O)c2ccc(cc2)N=CC=Nc2ccc1cc2,-11.7% (inactive)
23,CC1CCc2c(O)ccc(O)c21 (centres undefined),5.4% (inactive)
24,COc1ccc(OC2OC(CO)C(OCc3ccccc3)C(OCc3ccccc3)C2OCc2ccccc2)cc1 (centres undefined),-11.7% (inactive)

# Experiment: NCI Yeast Anticancer Drug Screen. Data for the sgs1 mgt1 strain (AID 161);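 further: 0% = growth of cultures given vehicle only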
# Details: S. cerevisiae sgs1 mgt1 strain, at 50.0 µM, stronger effect = higher value
# Procedure, shortened: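 Inhibition of yeast growth, normalised to vehicle-treated controls, is reported for a strain bearing genetic alterations in DNA damage repair.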
row,SMILES,growth inhibition
1,c1ccc(N2C3Sc4ncccc4C2Sc2ncccc23)cc1,16.6% (inactive)
2,OC1(C(O)(c2ccc(-c3ccccc3)cc2)c2ccc(-c3ccccc3)cc2)CCCCC1,-34% (inactive)
3,COc1cc(/C=C2\SC(=S)N(/C=C(/C#N)C(=O)c3ccc4ccccc4c3)C2=O)cc(OC)c1OC,53.4% (inactive)
4,O=C1CCN2C(=O)CCN12,18.7% (inactive)
5,CC(=O)Nc1c(C)ncn(-c2ccccc2)c1=O,-2.95% (inactive)
6,CCNc1ncc2nc(CC(=O)OC)c(=O)n(CC)c2n1,4.75% (inactive)
7,CC(=O)OC1C(C(O)CO)OC2OC(C)(C)OC21 (centres undefined),-14% (inactive)
8,CC(C)=CCC/C(C)=C/CC/C(C)=C/C1CCC(=O)C1(C)C (centres undefined),-43.2% (inactive)
9,CCOc1ccccc1NC(=O)C(=O)C(c1ccccc1)S(=O)(=O)Cc1ccccc1 (centres undefined),-10.1% (inactive)
10,Oc1ccc2ccccc2c1-c1c(OC(c2ccccc2)c2ccccc2)ccc2ccccc12,0.2% (inactive)
11,NC(N)=N/N=C(\c1nc2ccc([N+](=O)[O-])cc2[nH]c1=O)C(O)c1ccc([N+](=O)[O-])cc1 (centres undefined),-16.6% (inactive)
12,CCOC(=O)CC1C(C)C(C)NC(C)C1C (centres undefined),-20.2% (inactive)
13,O=C1CCCCC1N1CCCCC1 (centres undefined),10.8% (inactive)
14,CN(C)C(=O)c1cccnc1,-4.8% (inactive)
15,CC(CCC(=O)O)[C@H]1CCC2[C@@H]3C(=O)C[C@@H]4CC(O)CC[C@]4(C)C3CC[C@@]21C (some centres undefined),41.5% (inactive)
16,CCC(c1ccccc1)c1cc(C(C)(C)C)cc(C(C)(C)C)c1O (centres undefined),-15.4% (inactive)
17,CC(=O)Nc1ccc(S(=O)(=O)O)nc1,-6.8% (inactive)
18,CCCCCCc1ccc2c3cccc4cccc(c5cccc1c52)c43,-22.1% (inactive)
19,CCCCCCC(C)(O)C(C)O (centres undefined),24.2% (inactive)
20,CN=C1SC(C)(C)NN1C,4.35% (inactive)

row,SMILES,growth inhibition
1,CCSC(SCC)C(NC(C)=O)C(O)C(O)COC(=O)c1ccccc1 (centres undefined),17.4% (inactive)
2,c1ccc(CSc2ccc3ccccc3c2)cc1,-13.5% (inactive)
3,COC(OC)c1cccnc1C,-25.1% (inactive)
4,O=C(C(=O)c1cccc(Cl)c1)c1ccccc1,5% (inactive)
5,COc1ccc(C(CCl)(CCl)c2ccc(OC)c(C)c2)cc1C,-30.2% (inactive)
6,CC(=O)C1=CN(Cc2ccccc2)C(O)CC1C(N)=O (centres undefined),4.7% (inactive)
7,O=C(Nc1cc([N+](=O)[O-])ccc1F)Oc1ccc(OCc2ccccc2)cc1,9.9% (inactive)
8,CCOC(=O)c1ccc(NCc2nc3ccccc3nc2C)cc1,-18% (inactive)
9,COC(=O)Nc1cccc(NC(=O)C(=O)O)c1,-0.95% (inactive)
10,O=C1c2ccccc2C(=O)N1/N=N/N1C(=O)c2ccccc2C1=O,98.1% (active)
11,OC1CCC(O)[C@H]2[C@@H]1[C@@H]1S[C@H]2c2ccccc21 (some centres undefined),-22.4% (inactive)
12,CC(C)(C)C(=O)CC(=O)C(C)(C)C.[Cu],-4.2% (inactive)
13,O.O.[Cl][Pt+2][Cl].[NH-]CC1(C[NH-])CCCCC1,11.8% (inactive)
14,COc1cccc(CC2C(=O)N=C(NC(C)=O)N2C)c1OC(C)=O (centres undefined),-23.6% (inactive)
15,O=C(COc1cc(Cl)c(Cl)cc1Cl)Oc1ccccc1,7.65% (inactive)
16,COC(=O)/C=C(\C(=O)OC)C(C(=O)c1ccccc1)=P(c1ccccc1)(c1ccccc1)c1ccccc1,-4.2% (inactive)
17,CCCSc1ccc2c3c(cccc13)C(=O)OC2=O,46% (inactive)
18,O=S1(=O)c2ccc(cc2)N=CC=Nc2ccc1cc2,10% (inactive)
19,CC1CCc2c(O)ccc(O)c21 (centres undefined),2.5% (inactive)
20,COc1ccc(OC2OC(CO)C(OCc3ccccc3)C(OCc3ccccc3)C2OCc2ccccc2)cc1 (centres undefined),-11.7% (inactive)
